Assay outcomes from PubChem.
T cruzi growth-1 – blocks T. cruzi growth in NIH3T3 culture; T. cruzi beta-gal in NIH3T3, GalScreen luminescence, 90 h; inhibition, % at 8.34 µM; actives 5.9% (n = 77,000);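 active = mean inhibition above about 93%, with at least 55% of replicates each passing it, limit read from the data, passing the limit was not always enough; inconclusive = only one of those two conditions holds; inactive = neither condition holds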
C diff HTS – C. difficile growth inhibition | growth activity, negative = inhibition, % at 16 µg/mL (by protocol) | AID 1259249 | Clostridium difficile clinical isolate growth, OD600, 24 h; stronger effect = lower value | actives 0.25% (n = 86,000);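 active = mean growth activity at or below -80% and every replicate also at or below -80%; inconclusive = mean at or below -80% but some replicate above -80%; inactive = mean growth activity above -80%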
Pf Dd2 inh – blocks growth of Plasmodium falciparum Dd2 parasites; P. falciparum Dd2 growth, SYBR Green, 72 h; stronger effect = lower value; activity change, % at 10 µM; actives 2.3% (n = 94,000); AID 1159554; in the data active = activity change below about -80%; inconclusive = no clear call, values can overlap the other calls
T cruzi growth-2 – inhibitors of T. cruzi proliferation | shares compounds with T cruzi growth-1 | T. cruzi beta-gal in NIH3T3, GalScreen luminescence, 90 h | inhibition, % at 8.35 µM | actives 72% (n = 5,600);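 active = mean replicate inhibition above about 95% and at least 55% of replicates individually reaching it, limit read from the data; inconclusive = only one of the two criteria is met; inactive = neither criterion is met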
T cruzi growth-3 – Trypanosoma cruzi proliferation inhibition; inhibition, % at 2.09 µM; actives 21% (n = 5,600); AID 651740; shares compounds with T cruzi growth-1; T. cruzi beta-gal in NIH3T3, GalScreen luminescence, 90 h;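 active = mean inhibition above about 95%, with at least 55% of replicates also reaching it, limit read from the data; inconclusive = meets just one of the two conditions; inactive = meets neither condition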
NIH3T3 tox – cytotoxicity in mouse NIH/3T3 fibroblasts. cytotoxicity (signal decrease), % at 8.35 µM. shares compounds with T cruzi growth-1. AID 651742. actives 14% (n = 5,600). NIH/3T3 viability, CellTiter-Glo ATP luminescence, 90 h;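 active = mean signal decrease across replicates above about 35% based on untreated-well scatter, with enough replicates individually passing, limit read from the data; inconclusive = no rule stated though some were filed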
NIH3T3 tox 2 – cytotoxicity in mouse NIH/3T3 fibroblasts. shares compounds with T cruzi growth-1. inhibition, % at 24.9 µM. NIH/3T3 viability, CellTiter-Glo ATP luminescence, 90 h. actives 56% (n = 5,600);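 active = mean loss of cell viability signal at or above a set limit, and enough replicates individually reaching it; inconclusive = meets only the mean limit or only the replicate share; inactive = meets neither condition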
Of the large screens only hits and unclear results are named; the others gave an inactive call (follow-up assays come after a bar, where shown). Most compounds without a hit are left out; they make up all but 6.8% or so of the library.

Cc1ccccc1-c1ccc2c(c1)O[C@@H](CN(C)C(=O)Nc1ccccc1)[C@@H](C)CN([C@H](C)CO)S2(=O)=O	none
CO[C@H]1CN(C)C(=O)c2cc(NC(=O)c3cccc(F)c3)ccc2OC[C@H](C)N(CC2CC2)C[C@@H]1C	none (no result: C diff HTS)
C/C=C/c1ccc(C2[C@H]3CNC[C@@H]2N3Cc2ccccc2OC)cc1 (stereo not given in full)	none (no result: T cruzi growth-1)
C[C@H]1CN([C@@H](C)CO)C(=O)Cc2cc(NS(=O)(=O)c3cccs3)ccc2O[C@@H]1CN(C)CC1CC1	none
Cc1cccc(-c2ccc([C@H]3[C@@H](CO)N4CCCCN(Cc5cccnc5)C[C@H]34)cc2)c1	T cruzi growth-1 99 | T cruzi growth-2 97 | T cruzi growth-3 inactive | NIH3T3 tox 45 | NIH3T3 tox 2 105
C[C@@H]1CCCCO[C@H](CN(C)C(=O)Nc2ccc(F)cc2)[C@H](C)CN([C@H](C)CO)C(=O)c2cc(NC(=O)c3ccccc3)ccc2O1	T cruzi growth-1 inconclusive, Pf Dd2 inh inconclusive | T cruzi growth-2 101.8 | T cruzi growth-3 inactive | NIH3T3 tox inactive | NIH3T3 tox 2 inactive
C[C@H](CO)N1C[C@H](C)[C@@H](CN(C)C(=O)NC2CCCC2)Oc2ncc(C#CCN(C)C)cc2C1=O	none
C[C@@H]1CCCCO[C@H](CN(C)Cc2ccc3c(c2)OCO3)[C@H](C)CN([C@H](C)CO)C(=O)c2cc(NC(=O)Nc3ccc(F)cc3)ccc2O1	T cruzi growth-1 96.0 | T cruzi growth-2 102.7 | T cruzi growth-3 inactive | NIH3T3 tox inactive | NIH3T3 tox 2 103.6
C[C@@H]1CN([C@H](C)CO)C(=O)c2cc(C#CC3CC3)cnc2O[C@@H]1CN(C)C(=O)C1CCCCC1	none (no result: C diff HTS)
C[C@H]1CN([C@@H](C)CO)C(=O)Cc2cc(NC(=O)Nc3ccccc3)ccc2O[C@@H]1CN(C)Cc1ccc2c(c1)OCO2	none
C[C@H](CO)N1C[C@H](C)[C@H](CN(C)S(=O)(=O)c2ccccc2F)Oc2ncc(/C=C/c3ccccc3)cc2C1=O	none
CCCNC(=O)Nc1ccc2c(c1)OC[C@H](C)N(C(=O)CC)C[C@H](C)[C@H](OC)CN(C)C2=O	none (no result: C diff HTS)
C[C@H]1CN([C@@H](C)CO)S(=O)(=O)c2ccc(-c3cccc(F)c3)cc2O[C@@H]1CN(C)C(=O)c1cccc(F)c1	none
CCCC#Cc1ccc([C@H]2[C@@H](CO)N3CCCCN(S(=O)(=O)Cc4ccccc4)C[C@@H]23)cc1	none
Cc1ccc(S(=O)(=O)Nc2ccc3c(c2)C(=O)N([C@H](C)CO)C[C@H](C)[C@H](CN(C)S(=O)(=O)c2ccccc2)OCCCC[C@@H](C)O3)cc1	none
COC(=O)C[C@H]1CC[C@H]2[C@H](COc3ccc(NC(=O)Nc4ccc(Cl)cc4)cc3C(=O)N2C)O1	T cruzi growth-1 110 | T cruzi growth-2 103 | T cruzi growth-3 114 | NIH3T3 tox inactive | NIH3T3 tox 2 33
Cc1ccc(S(=O)(=O)N(C)C[C@@H]2OCCCC[C@@H](C)Oc3ccc(NC(=O)NC4CCCCC4)cc3C(=O)N([C@H](C)CO)C[C@@H]2C)cc1	none
C[C@H](CO)N1C[C@H](C)[C@H](CN(C)S(=O)(=O)c2ccccc2)OCCCC[C@H](C)Oc2ccc(NC(=O)Nc3ccc(C(F)(F)F)cc3)cc2C1=O	T cruzi growth-1 104 | T cruzi growth-2 105 | T cruzi growth-3 109 | NIH3T3 tox inactive | NIH3T3 tox 2 inactive
CCC(=O)N1CCCCN2[C@H](C1)[C@H](c1ccc(-c3cccnc3)cc1)[C@@H]2CO	T cruzi growth-1 113 | T cruzi growth-2 inactive | T cruzi growth-3 inactive | NIH3T3 tox inactive | NIH3T3 tox 2 inactive
C[C@@H]1CN([C@@H](C)CO)C(=O)c2cc(NS(=O)(=O)c3cn(C)cn3)ccc2O[C@H]1CN(C)Cc1ccccc1	none
C[C@@H]1CN([C@@H](C)CO)C(=O)c2cc(NC(=O)Nc3ccc(F)cc3)ccc2O[C@@H](C)CCCCO[C@H]1CN(C)Cc1ccc2c(c1)OCO2	none
CC(C)C#Cc1ccc([C@@H]2[C@H](C#N)N(C(=O)C3CCC3)[C@H]2CO)cc1	T cruzi growth-1 inconclusive | T cruzi growth-2 104 | T cruzi growth-3 inactive | NIH3T3 tox inactive | NIH3T3 tox 2 34
COc1ccccc1C#Cc1ccc2c(c1)O[C@H](CN(C)Cc1ccncc1)[C@@H](C)CN([C@H](C)CO)S2(=O)=O	T cruzi growth-1 122.7 | T cruzi growth-2 96.7 | T cruzi growth-3 101.7 | NIH3T3 tox inactive | NIH3T3 tox 2 71.0
CC(=O)N1[C@@H]2c3ccc(C4=CCCCC4)c(=O)n3C[C@H]1[C@H](CO)[C@H]2C(=O)N[C@H](C)c1ccccc1	none (no result: Pf Dd2 inh)
CC(C)C#Cc1cnc2c(c1)C(=O)N([C@@H](C)CO)C[C@@H](C)[C@H](CN(C)C(=O)Cc1ccncc1)O2	none
O=C(C[C@@H]1C[C@H]2c3cc(NC(=O)Nc4ccccc4)ccc3O[C@H]2[C@@H](CO)O1)NCc1ccccn1	none
COc1ccc(NC(=O)N(C)C[C@H]2Oc3cc(-c4ccc(C)cc4)ccc3S(=O)(=O)N([C@@H](C)CO)C[C@H]2C)cc1	T cruzi growth-1 106 | T cruzi growth-2 108 | T cruzi growth-3 inactive | NIH3T3 tox inactive | NIH3T3 tox 2 inactive
COc1cccc(C#Cc2ccc3c(c2)O[C@@H](CN(C)S(=O)(=O)c2ccccc2F)[C@H](C)CN([C@H](C)CO)S3(=O)=O)c1	T cruzi growth-1 121 | T cruzi growth-2 107 | T cruzi growth-3 inactive | NIH3T3 tox inactive | NIH3T3 tox 2 45
COCC#Cc1ccc2c(c1)O[C@H](CN(C)Cc1ccccn1)[C@H](C)CN([C@H](C)CO)S2(=O)=O	none
COc1ccc(-c2ccc([C@H]3[C@H](C#N)N(C(=O)NC4CCCCC4)[C@H]3CO)cc2)cc1	T cruzi growth-1 101 | T cruzi growth-2 102 | T cruzi growth-3 inactive | NIH3T3 tox inactive | NIH3T3 tox 2 75
Cc1ccc(S(=O)(=O)N2CC[C@@H]3[C@@H](CO)Nc4ccc(C#Cc5ccccc5F)cc4[C@@H]32)cc1	T cruzi growth-1 102.3 | T cruzi growth-2 97.3 | T cruzi growth-3 101.6 | NIH3T3 tox inactive | NIH3T3 tox 2 inactive
CO[C@@H]1CN(C)C(=O)c2ccc(NC(=O)C3CCC3)cc2OC[C@@H](C)N(C(=O)NC(C)C)C[C@@H]1C	none
